# Experimental data as given in PubChem BioAssay AID720697 (Broad Institute, 2013).
# Results with a measured potency or affinity are listed apart. Records with an inconclusive call do not appear. Unmarked numbers belong to inactive results.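 The calls were made as follows: active = signal loss with fitted half-maximal concentration at or below twice the top valid tested dose in every test run; inconclusive = runs disagree, flat 30 to 70% signal loss, or poor fit; inactive = all runs flat, opposite direction, or potency beyond limit.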
# Assay: HEK293T cytotoxicity, dose response, cytotoxicity control for miR-122 modulator project, cell-based, inhibitor set, cherry-pick, set 2 (AID 720697);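 also: 0% = median of neutral control wells and -100% = MG132 positive control wells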
# Conditions: HEK293T viability, CellTiter-Glo luminescence, 48 h; series mostly up to 26 µM; activity change, negative = cytotoxicity: at the top concentration
row,Compound,"activity change, negative = cytotoxicity"
1,CCNC(=O)Nc1ccc2c(c1)C(=O)N(C)[C@H]1CC[C@@H](CC(=O)NCCOC)O[C@@H]1CO2,90.1%
2,CN1C(=O)c2cc(NC(=O)c3cccc(F)c3)ccc2OC[C@@H]2O[C@@H](CC(=O)O)CC[C@H]21,97.3% [at 23.5 µM]
3,CN1C(=O)c2cc(NC(=O)c3cc(F)cc(F)c3)ccc2OC[C@@H]2O[C@@H](CC(=O)O)CC[C@@H]21,-20.5%
4,Cc1noc(C)c1NC(=O)Nc1ccc2c(c1)C(=O)N(C)[C@@H]1CC[C@H](CC(=O)N[C@H]3CCN(Cc4ccccc4)C3)O[C@H]1CO2,109%
5,C/C=C/c1ccc([C@@H]2[C@@H](CO)N(C(C)=O)[C@H]2CN(C(=O)COC)C(C)C)cc1,-3.91%
6,CNC(=O)C[C@H]1CC[C@@H]2[C@@H](COc3ccc(NC(=O)Nc4ccc(Cl)cc4)cc3C(=O)N2C)O1,21% [at 23.5 µM]
7,COc1ccc(NC(=O)N(C)C[C@@H]2Oc3cc(C#CCC(C)C)ccc3S(=O)(=O)N([C@@H](C)CO)C[C@@H]2C)cc1,-65.6%
8,C/C=C/c1ccc([C@H]2[C@@H](CO)N(C(=O)CC)[C@H]2CNC(=O)CC)cc1,107%
9,c1cnc(N2CCN(Cc3c[nH]c4ccccc34)CC2)nc1,6.09%
10,Cc1cnc(NC(=O)c2cc3c(C)nn(-c4ccccc4)c3s2)s1,54.1%
11,O=CN1CCN(C(=O)c2ccccc2F)CC1,4.87%
12,CO[C@@H]1CN(C)C(=O)c2cc(NC(=O)Nc3ccc(Cl)c(Cl)c3)ccc2OC[C@H](C)NC[C@H]1C,31.4%
13,COc1cccc(NC(=O)N2[C@H](CO)[C@@H](c3ccccc3)[C@H]2CNCC(C)C)c1,-37.2%
14,CC(=O)c1ccc(Nc2nc3ccc(C)cc3n3cnnc23)cc1,52.6%
15,COC(=O)c1c(N)nc(C)n1-c1ccc(OC)cc1,55.2%
16,CCNC(=O)C[C@@H]1CC[C@H]2[C@H](COc3ccc(NC(=O)c4ccccc4)cc3C(=O)N2C)O1,92.7%
17,C[C@H](CO)N1C[C@H](C)[C@H](CN(C)C(=O)Nc2cccc3ccccc23)Oc2ncc(C#Cc3ccc(C(F)(F)F)cc3)cc2C1=O,-12.7%
18,COC(=O)C[C@H]1CC[C@@H]2[C@H](COc3ccc(NC(=O)c4cccs4)cc3C(=O)N2C)O1,118%
19,O=C(N/N=C/c1ccco1)c1cccc(N2CCCC2=O)c1,34.1%
20,COc1ccc(S(=O)(=O)Nc2cccc3c2O[C@H](CN(C)CC2CCCCC2)[C@@H](C)CN([C@H](C)CO)C3=O)cc1,94.8%

row,Compound,"activity change, negative = cytotoxicity"
1,COC(=O)C[C@@H]1CC[C@H]2[C@@H](COc3ccc(NC(=O)Nc4ccccc4C)cc3C(=O)N2C)O1,87.2%
2,Cc1ccccc1NC(=O)Nc1ccc2c(c1)C(=O)N(C)[C@H]1CC[C@@H](CC(=O)O)O[C@H]1CO2,53.3% [at 23.5 µM]
3,CN1C(=O)c2cc(NC(=O)Nc3ccccc3F)ccc2OC[C@@H]2O[C@@H](CC(=O)NCc3ccc(-c4ccccc4)cc3)CC[C@H]21,129%
4,C[C@@H]1CN([C@H](C)CO)S(=O)(=O)c2ccc(C3=CCCCC3)cc2O[C@@H]1CN(C)C(=O)Nc1ccc2c(c1)OCO2,88.1%
5,CN1C(=O)c2cc(NC(=O)c3cccc(F)c3)ccc2OC[C@@H]2O[C@@H](CC(=O)O)CC[C@@H]21,30.4% [at 23.5 µM]
6,O=C(Nc1ccccc1F)N1[C@H](CO)[C@@H]2c3ccccc3NC[C@@H]21,6.09% [at 23.5 µM]
7,CO[C@@H]1CN(C)C(=O)c2ccc(NC(=O)c3nc4ccccc4s3)cc2OC[C@H](C)N(Cc2cccnc2)C[C@H]1C,16.9%
8,CNC(=O)C[C@@H]1CC[C@@H]2[C@@H](COc3ccc(NC(=O)c4ccccc4F)cc3C(=O)N2C)O1,102% [at 23.5 µM]
9,CNC(=O)C[C@H]1CC[C@@H]2[C@H](COc3ccc(NC(=O)Nc4ccccc4OC)cc3C(=O)N2C)O1,52.7%
10,C[C@@H]1CN([C@@H](C)CO)C(=O)c2cc(NC(=O)Nc3cccc4ccccc34)ccc2O[C@@H](C)CCCCO[C@H]1CN(C)CC1CCCCC1,-48.5%
11,C/C=C/c1ccc([C@H]2[C@@H](CO)N(Cc3ccccn3)[C@H]2CNC(C)=O)cc1,156% [at 23.5 µM]
12,CC(C)Oc1ccc(CNCCC2(C(C)C)CCOC(C)(C)C2)cc1 (centres undefined),76.1%
13,CCC(=O)Nc1ccc2c(c1)C(=O)N(C)[C@@H]1CC[C@H](CC(=O)Nc3cccc(OC)c3)O[C@@H]1CO2,116%
14,CC(C)C(=O)Nc1ccc2c(c1)C(=O)N(C)[C@@H]1CC[C@H](CC(=O)NCC3CC3)O[C@H]1CO2,7.63% [at 23.5 µM]
15,CCNC(=O)C[C@H]1CC[C@H]2[C@@H](COc3ccc(NS(C)(=O)=O)cc3C(=O)N2C)O1,92.5%
16,CCCNC(=O)N1C[C@@H]2[C@H](c3ccccc31)[C@@H](CO)N2C(=O)C1CCOCC1,34.3%
17,CC(=O)Oc1ccc2c(c1)C(=O)c1ccccc1CO2,-73.2%
18,C[C@H](CO)N1C[C@H](C)[C@H](CN(C)S(=O)(=O)c2cccc(F)c2)Oc2ncc(C#CC3CCCCC3)cc2C1=O,-9.4%
19,Nc1ccc(Oc2ccc(Br)cc2)cc1,92.3%
